Source: ChEMBL document CHEMBL4513216, “Probing the Open Global Health Chemical Diversity Library for Multistage-Active Starting Points for Next-Generation Antimalarials” (ACS Infect Dis, 2020)
The campaign covered roughly 69,000 compounds. About 8,600 (12%) showed an effect of 50% or more. Many of the other results were omitted from the sample, so strong results are more common in it than they were.

tested on: Plasmodium berghei; test: Screen against P. berghei liver stage (PbLuc), transformed with Luciferase, at 10uM; format: functional, HepG2; details: tested at 10 uM

Row | SMILES | INHIBITION [%]
1 | CNC(=O)[C@@H]1CCO[C@@H]2CCN(Cc3ccsc3)C[C@H]21 | 31.1
2 | O=C(c1cccnc1Oc1ccc(Cl)cc1)N1CC[C@@H](O)C1 | 11.5
3 | COC(=O)c1ccc(C(=O)NCC(O)c2cccn2C)cc1 (configuration not stated) | -52.5
4 | Cc1cc(C(=O)N(C)C(C)CC(C)C)on1 (configuration not stated) | 20.9
5 | CN(Cc1ccncn1)C(=O)CCc1[nH]nc2c1CCCC2 | 33.9
6 | CCn1cc(-c2nccnc2C2CCCN(C(C)=O)C2)cn1 (configuration not stated) | -14.2
7 | Cn1c(-c2ccccc2Cl)nc2cc(C(=O)NCCOCCO)cnc21 | -50.7
8 | CN(C)S(=O)(=O)N1CCC[C@]2(C[C@@H](Oc3ncccc3F)CO2)C1 | 20.6
9 | CN(C)c1nc2c(c(N3CCC4(CCCNC4=O)C3)n1)CCCC2 (configuration not stated) | 42.2
10 | O=C(Cc1ccccc1F)N1CCN(Cc2noc(C3CC3)n2)CC1 | 52.3
11 | CC1COCCN1C(=O)COc1cccc(Oc2ccccn2)c1 (configuration not stated) | -20.6
12 | CCN1CC2(CCN(CCOc3ccc(F)cc3)CC2)CC1=O | 0.868
13 | COc1ncccc1C(=O)N1CC[C@]2(C[C@@H](Oc3cccnc3)CO2)C1 | 6.66
14 | Cn1cccc1C(=O)N1C[C@@H]2CC[C@H]1CN(Cc1cscn1)C2 | -9.39
15 | CN(C)Cc1nc(C2(NC(=O)Nc3ccccc3)CCCC2)no1 | -20.1
16 | CN1CC2(CCC(C(=O)O)CC2)Oc2ccccc2C1=O (configuration not stated) | -4.35
17 | CCOCCC1(CNC(=O)c2ccc(C)nc2)CCCC1 | -30.6
18 | CS(=O)(=O)NCc1cnc2n1CCN(Cc1ccco1)CC2 | 38.5
19 | CC(=O)N1CC[C@H]2OCC[C@@H](C(=O)Nc3cccnc3C)[C@H]2C1 | -14.2
20 | Cc1cc(CN2CCCC2Cn2cccn2)no1 (configuration not stated) | 9.2
21 | O=C1CN(Cc2ccc3ccccc3n2)CCN1C1CCCC1 | 36
22 | COc1ccc(CNc2c(N3CCN(C(C)=O)CC3)c(=O)c2=O)cc1 | 54
23 | Cc1occc(=O)c1OCc1noc(C(=O)NC2CCCC2)n1 | 6.67
24 | O=C(O)[C@@H]1CN(Cc2cnc(C3CCCCC3)nc2)C[C@H]1C1CC1 | 29.6
25 | COc1ccc(NS(=O)(=O)c2cnc(NC(C)=O)s2)cc1 | 50.7
26 | CCc1ccccc1OC1CN(C(=O)CN(C)Cc2ccncc2)C1 | 58.1

Row | SMILES | INHIBITION [%]
27 | Cc1nnc2n1CCN(C(C(=O)N1CCCCC1)c1ccccc1)C2 (configuration not stated) | 11.15
28 | c1cnc2[nH]c(C3CCCC3)c(CN3CCCCC3)c2c1 | -2.11
29 | O=C(CC1CCc2ccccc21)NCCSc1ccccn1 (configuration not stated) | -8.25
30 | Cc1ccc(F)cc1S(=O)(=O)NCc1cccnc1N(C)C | 49.3
31 | COc1cc(C(=O)N(Cc2ccco2)C2CC2)cc2c1OCCO2 | -2.37
32 | CC(CC#N)NC(=O)c1cc(Br)c2c(c1)OCCO2 (configuration not stated) | 12.7
33 | Cn1c(C2CC2)nc2cc(NC(=O)C3CCOC3)ccc21 (configuration not stated) | -5.69
34 | COCc1noc(CNc2nc(C3CCCC3)nc3c2CCNCC3)n1 | -52.2
35 | COc1ccc(NC(C)=O)cc1OCc1cccnc1 | 66.5
36 | Cc1nc[nH]c1-c1c(-c2ccccc2)ncn1C1CCNC1 (configuration not stated) | 31.3
37 | CCC(=O)N1C[C@@H](C(=O)NC)[C@H](c2ccnc(N3CCCC3)n2)C1 | 1.93
38 | CC(=O)N1CCCN(C(C(=O)O)c2ccccc2OC(F)(F)F)CC1 (configuration not stated) | 15.2
39 | CCC(CO)N(Cc1ccc(F)cc1)Cc1c(C)nn(C)c1Cl (configuration not stated) | -8.66
40 | c1ccc(C2CCCN(Cc3cc4n(n3)CCNC4)CC2)cc1 (configuration not stated) | 18.4
41 | COCC(C)N(C)C(=O)NC1CCN(S(C)(=O)=O)CC1 (configuration not stated) | 36.2
42 | Cc1cccc(CN2CCCC2c2cccc(Nc3nccs3)n2)c1 (configuration not stated) | 72
43 | CC(=O)N1CCCC(c2ccccn2)C1 (configuration not stated) | 15.9
44 | CN(C)C(=O)CCCS(=O)(=O)Cc1cc(Cl)c2c(c1)OCCO2 | 31.9
45 | COc1ccc(CN2CC[C@H](c3nc4cccc(C(N)=O)c4[nH]3)C2)cc1 | 22.3
46 | Cc1nc(CCCNC(=O)Nc2ccc(F)cc2F)n[nH]1 | 56.5
47 | Cc1cnn(CC2CN(c3ncnc4ccsc34)CCO2)c1 (configuration not stated) | 83.7
48 | CNc1cc(C2CCN2c2ncccn2)nc(C)n1 (configuration not stated) | 15.5
49 | Cc1ccc(C)c(OCC(O)Cn2ncc3cnn(C)c(=O)c32)c1 (configuration not stated) | -28.9
50 | O=C(CN1CCCCC1Cn1cncn1)NCCc1ccsc1 (configuration not stated) | -81.3
51 | Cc1ccc2[nH]c(=O)cc(C(=O)NCCCn3nccc3C3CC3)c2c1 | -7.16
52 | O=C(NC1CC1)C1CCc2nnc(C3CC3)n21 (configuration not stated) | 53.2

Row | SMILES | INHIBITION [%]
53 | O=C(CCn1cccc1)N1CCc2[nH]nc(COc3ccccc3)c2C1 | 34.7
54 | Cc1c(C2=NS(=O)(=O)N(C)C(C(=O)Nc3ccc(Br)cc3)=C2)cnn1C | 49.9
55 | Cc1ccccc1CNc1ccc(S(N)(=O)=O)c(C(F)(F)F)c1 | 93.4
56 | CN(C)c1nc(N)nc(CN2CCCC(c3ccccc3)CC2)n1 (configuration not stated) | 57.8
57 | O=C(c1ccccn1)N1CCCN(Cc2nnc(C3CC3)o2)CC1 | -57.4
58 | CCCS(=O)(=O)N1CCN(c2ccnc(N3CCCC3)n2)CC1 | 30.1
59 | Cc1nc(CCC(N)=O)cc(C2CCCN2S(C)(=O)=O)n1 (configuration not stated) | 26.1
60 | c1cnn(CC2CCCN2c2ncnc3sccc23)c1 (configuration not stated) | 79.7
61 | O=C1C(Nc2nccn3cnnc23)CCCN1c1ccccc1Cl (configuration not stated) | 24.3
62 | c1ccc(-c2cnc(CNC3CCCN(c4cccnn4)C3)o2)cc1 (configuration not stated) | 51.2
63 | CCc1nnc2n1CCN(C(=O)c1cnc(-c3cccs3)s1)C2 | 19.3
64 | Cc1ccc(NC(=O)Cn2ncc(SCC(N)=O)c(Cl)c2=O)cc1 | 30.5
65 | CC(CS(C)(=O)=O)NC(=O)N1CC2(CCCC2)c2ccccc21 (configuration not stated) | -16.1
66 | CCN1C(=O)C2(CCOCC2)c2cc(NC(=O)c3csnn3)ccc21 | -35.2
67 | CSCC[C@H]1CN2CCC[C@H]2CN1Cc1cn(C)nc1C | 5.11
68 | OC(COCc1cccs1)CSc1nnc2ccccn12 (configuration not stated) | 56.5
69 | CCN1C(=O)CCC12CCCN(CCc1ccccc1)C2 (configuration not stated) | 0.112
70 | CC(C)c1nccn1C(C)C(=O)N1CCN(c2ccccc2Cl)CC1 (configuration not stated) | 64.6
71 | Cc1ccc(S(=O)(=O)NC(C)C#N)cc1Br (configuration not stated) | 4.95
72 | CN(C1CCCN(c2ccccn2)C1)S(C)(=O)=O (configuration not stated) | -2.25
73 | CN1CCC2(CC1)Cc1ccccc1CN(C(=O)CN)C2 | 29.2
74 | c1cnc(N2CC[C@@H](OCC3CC3)[C@@H]2Cc2cccnc2)nc1 | 64.3
75 | CC(C)c1nnc2n1CCN(Cc1cc(Cl)c3c(c1)OCCO3)C2 | 10.1
76 | Cc1ccc2c(c1)CN(C(=O)c1cccnc1)C(CN(C)C)CO2 (configuration not stated) | 46
77 | O=C(CCO)N1CCC2(CCc3ccc(-c4ccoc4)cc32)CC1 | 0.923
